# PubChem BioAssay (NCI)
# Compounds without any hit were thinned out: in the full panel of roughly 83,000, 20% have a hit.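 Compound tested at a single concentration for 48 hours in 96-well plates; a percent growth value below 10 was scored as active.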 Values without a mark were called inactive. The source made the active and inactive calls.
# Key:
# Assay in all cases: NCI-60 one-dose screen, 48 h (100 = growth as untreated, 0 = no growth, -100 = all killed)
# Conditions in all cases: 10 µM unless noted
# [1] = test system: SK-MEL-2 melanoma
# [2] = test system: SN12C renal
# [3] = test system: UO-31 renal
# [4] = test system: TK-10 renal
# [5] = test system: ACHN renal
# [6] = test system: CAKI-1 renal
# [7] = test system: A498 renal
# [8] = test system: CCRF-CEM leukemia
# [9] = test system: MOLT-4 leukemia
# [10] = test system: SR leukemia
# [11] = test system: RPMI-8226 leukemia
# [12] = test system: OVCAR-8 ovarian
# [13] = test system: OVCAR-5 ovarian
# [14] = test system: OVCAR-4 ovarian
# [15] = test system: SK-OV-3 ovarian
# [16] = test system: IGROV1 ovarian
# [17] = test system: HS 578T breast
# [18] = test system: NCI/ADR-RES ovarian
# [19] = test system: OVCAR-3 ovarian
Structure (SMILES),growth [1],growth [2],growth [3],growth [4],growth [5],growth [6],growth [7],growth [8],growth [9],growth [10],growth [11],growth [12],growth [13] [%],growth [14],growth [15],growth [16],growth [17],growth [18] [%],growth [19] [%]
CCc1cc(O)ccc1Nc1cc(-c2ccc(-n3cccn3)cc2)[nH]n1,87.3%,73.5%,50.9%,98.6%,43.9%,44.8%,92.9%,60.4%,43.6%,68.9%,53.5%,58%,78.5,49%,87.2%,86.4%,105%,63.8,–
CC1=C(C)C(=O)C(Nc2ccc(C)c(C)c2)=C(Br)C1=O,112%,98.7%,90.8%,157%,102%,94%,91.1%,-16.8% (active),-14.7% (active),43.6%,29.8%,100%,111,55.1%,100%,90.9%,97.4%,82.7,109
C=C(C)[C@@H]1CC[C@]2(C(=O)NC3CCCCC3)CC[C@]3(C)[C@H](CC[C@@H]4[C@@]5(C)CC[C@H](N)C(C)(C)[C@@H]5CC[C@]43C)[C@@H]12,105%,102%,80.4%,124%,104%,65.4%,118%,79.4%,–,1.36% (active),39%,101%,115,96.4%,117%,113%,95.8%,97.5,101
Nc1ccc(Nc2ncnc3sc4c(c23)CCN(Cc2ccccc2)C4)cc1,109%,96.8%,83.8%,134%,91.7%,90.8%,95.3%,95.1%,87.8%,82.9%,94.3%,99.3%,107,96.8%,113%,101%,98.2%,101,–
O=C(Nc1cccc(C(F)(F)F)c1)N1CCN(c2cc(-c3cn(-c4ccccc4)nc3-c3cccc(O)c3)ccn2)CC1,43.7%,49%,25.3%,63.3%,39.2%,51.8%,49.4%,21.5%,18.9%,27.6%,27.8%,31.4%,82.3,24.9%,84.7%,43.3%,53.5%,28.5,54.4
C/C(CC1(O)C(=O)Nc2ccccc21)=N\O (configuration not stated),102%,98%,84.9%,104%,92.5%,83.5%,70.6%,99.7%,95.4%,100%,100%,101%,99.2,95.1%,108%,97.9%,97.4%,95.9,106
CNc1sc(S(=O)(=O)NC)nc1S(=O)(=O)c1ccc(C)cc1,103%,101%,77.7%,95.5%,101%,91.9%,93.1%,104%,100%,101%,99.2%,102%,92.2,108%,105%,95.1%,103%,103,–
CN1CCN(c2ccc(Nc3nc(NCCCNS(=O)(=O)c4cccc5ccccc45)c4sccc4n3)cc2)CC1,-81.7% (active),-3.36% (active),-51.1% (active),-40.6% (active),-23.8% (active),-52.7% (active),-70.5% (active),7.22% (active),-3.37% (active),4.12% (active),-2.5% (active),5.7% (active),10.8,-35.6% (active),-18% (active),6.32% (active),-25% (active),13.5,–
